Screens (PubChem)
INS promoter inh – inhibitors of insulin promoter-driven GFP, primary screen, imaging, TRM-6 cells (human fetal islet line), eGFP reporter, cell count | actives 0.9% (n = 130,000) | AID 1273, 2008 | reporter expression induced with tamoxifen | inhibition, % at 2 µM;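 active = inhibition above the mean plus 3 SD, with well images judged a real hit on visual review, cut at about 60% in these data, passing the limit was not always enough; inconclusive = inhibition over the cutoff but images rejected on review; inactive = inhibition not above the cutoff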
IL1B cytotox – cytotoxicity in IL-1B stimulated HUVEC, primary screen, cytotoxicity control for IL-1B NFkB translocation project, imaging, Hoechst nuclear count, IL-1B stimulus; actives 0.41% (n = 94,000); HUVEC cell count loss; cell count reduction, % at 2 µM;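 active = cell count reduction more than 3 SD above the screen-wide mean, cut at about 70% in these data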
IL1B NFkB inh – inhibitors of IL-1B driven NFkB p65 nuclear import, primary screen, imaging, HUVEC, IL-1B stimulus, high-content imaging; inhibition, % at 2 µM; HUVEC IL-1B NFkB p65 nuclear translocation imaging; actives 0.43% (n = 94,000); AID 796, 2007;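 active = inhibition above about 30% together with a positive call from visual inspection of the well image, limit read from the data; inconclusive = inhibition above a set limit but visual check negative; inactive = inhibition not above a set limit, visual check negative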;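 also: nuclear over cytoplasmic p65 intensity ratio measured by imaging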
NFkB transloc pot – enhancers of NFkB p65 translocation in HUVEC – imaging, IL-1B stimulus, high-content imaging, primary screen; HUVEC IL-1B NFkB p65 nuclear translocation imaging; activation, % at 2 µM; actives 0.3% (n = 94,000); AID 819, 2007;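 active = activation above 40%, about the mean plus 3 SD, also judged a hit on visual image review; inconclusive = activation above 40% but not a hit on visual review; inactive = activation not above 40% and no visual hit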;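 also: percent activation is computed from the nuclear over cytoplasmic p65 intensity ratio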
Of the large screens only hits and unclear results are named; the others gave an inactive call. Compounds with a hit are over-represented: about 1.4% of the library has one in this group of screens.

COC(=O)c1ccc(/C=N/NC(=O)C(=O)NCc2ccccc2)cc1	none (no result: IL1B cytotox, IL1B NFkB inh, NFkB transloc pot)
C(=C\c1nc2ccccc2[nH]1)/c1ccccc1	INS promoter inh 93
Cc1cc(C)c2c(=O)[nH]c(SCC(=O)NCc3ccccc3)nc2n1	IL1B NFkB inh 46
CCCc1c2ccccc2nc2ccccc12	INS promoter inh 85 (no result: IL1B cytotox, IL1B NFkB inh, NFkB transloc pot)
COc1ccc(C(=O)Nc2ccc([N+](=O)[O-])cn2)c(OC)c1	none (no result: IL1B cytotox, IL1B NFkB inh, NFkB transloc pot)
CCC(C)NS(=O)(=O)c1ccc(OCC(=O)NCc2cccnc2)cc1 (stereo not given)	IL1B cytotox 80, IL1B NFkB inh 98
CC/C(=C\C(=O)c1cccnc1)Nc1ccc(C)c(C)c1	none (no result: INS promoter inh)
Cc1nccn1-c1ccc(C(F)(F)F)cc1[N+](=O)[O-]	INS promoter inh 73 (no result: IL1B cytotox, IL1B NFkB inh, NFkB transloc pot)
COc1ccc(S(=O)(=O)N2CCCC(C(=O)O)C2)cc1 (stereo not given)	IL1B NFkB inh 34
Cc1ccc(C2CC2C(=O)NNC(=S)Nc2cccc(C)c2)cc1 (stereo not given)	INS promoter inh inconclusive
Cc1cccc2c(N=Nc3ccc(S(=O)(=O)Nc4ccc(Cl)cc4)cc3[N+](=O)[O-])c(O)[nH]c12	none (no result: IL1B cytotox, IL1B NFkB inh, NFkB transloc pot)
COC(=O)Cc1c(C)nc2nc(NCc3cccc([N+](=O)[O-])c3)[nH]n2c1=O	none
CNC(=S)NCc1ccc2[nH]c(C)cc2c1	none (no result: IL1B cytotox, IL1B NFkB inh, NFkB transloc pot)
COCc1[nH]nc2c1C(c1ccccc1Cl)C(C#N)=C(N)O2 (stereo not given)	IL1B cytotox 88
Cc1c(Cl)cccc1NC(=S)NN1CCOCC1	none
O=C(CCN(CCO)Cc1ccccc1)Nc1ccc(Br)cc1	none (no result: INS promoter inh)
Cc1cc(NC(=O)c2sc(Nc3ccc(F)cc3)nc2N)no1	none (no result: IL1B cytotox, IL1B NFkB inh, NFkB transloc pot)
COc1cccc(-c2nc(CS(=O)CC(=O)NCc3ccccc3Cl)c(C)o2)c1 (stereo not given)	none (no result: INS promoter inh)
CCn1cc(C(=O)OCc2ccccc2)c(=O)c2ccc(C)nc21	none
CC1=NOC(=O)/C1=C\c1ccc(-c2ccccc2Br)o1	none (no result: IL1B cytotox, IL1B NFkB inh, NFkB transloc pot)
COc1cc(-c2nnc(SCC(=O)c3ccc(C)cc3)o2)cc(OC)c1OC	IL1B NFkB inh 42
O=C(Nc1ccc(Cl)cc1)C1C2CCC3C(CCC21)C3(Cl)Cl (stereo not given)	none
COc1ccc(OC(C)C(=O)NCc2cccnc2)cc1 (stereo not given)	IL1B cytotox 93
CCn1cc(C(=O)OCc2ccc(F)cc2)c(=O)c2ccc(C)nc21	IL1B cytotox 86
O=C(CC(=O)c1ccccc1)Nc1cc(C(F)(F)F)ccc1Cl	none (no result: IL1B cytotox, IL1B NFkB inh, NFkB transloc pot)
CCSC1=C(C#N)C(c2ccc3c(c2)OCO3)C2=C(CCCC2=O)N1 (stereo not given)	NFkB transloc pot 66
Cc1nc([N+](=O)[O-])c(Br)n1CC(=O)c1ccc(Cl)cc1	INS promoter inh 69
Cc1ccc(Nc2cc(C)nc(N3CCOCC3)n2)c(C)c1	none (no result: IL1B cytotox, IL1B NFkB inh, NFkB transloc pot)
c1ccc(Cn2nnc3c(N4CCc5ccccc5C4)ncnc32)cc1	INS promoter inh 82
O=c1c2c3n(c(=S)nc2[nH]n1-c1ccccc1)CCCCC3	none
Cc1sc2nc(SCC(=O)NCc3cccs3)[nH]c(=O)c2c1C	INS promoter inh 91
CCN(CCC(=O)Nc1ccc(Br)c(C)c1)Cc1ccccc1	IL1B NFkB inh 50
CC1(C)OC(=O)C(=NNc2ccc(Cl)cc2)C(=O)O1	none (no result: INS promoter inh)
CC(Oc1ccccc1)C(=O)NCc1cccnc1 (stereo not given)	none
O=c1[nH]c2ccc(Cl)cc2c(-c2ccccc2)c1N1CCN(c2ccccn2)CC1	none (no result: IL1B cytotox, IL1B NFkB inh, NFkB transloc pot)
CCCCCC(=O)NC(NC(=S)N1CCOCC1)C(Cl)(Cl)Cl (stereo not given)	none
O=C(O)c1cc(NCc2ccc3c(c2)OCO3)ccc1N1CCOCC1	IL1B NFkB inh 54
O=C(NC(=S)Nc1cc(C(F)(F)F)ccc1Cl)c1ccccc1	IL1B NFkB inh 79
Fc1cccc2sc(Nc3nc4ccccc4s3)nc12	none (no result: IL1B cytotox, IL1B NFkB inh, NFkB transloc pot)
Cc1nc([N+](=O)[O-])c(Br)n1Cc1ccc(Cl)c(Cl)c1	none (no result: IL1B cytotox, IL1B NFkB inh, NFkB transloc pot)
Cn1c(Cl)cnc1C1CC(=O)c2cc(Cl)ccc2O1 (stereo not given)	none (no result: INS promoter inh)
O=c1[nH]c2ccc(Cl)cc2c(-c2ccccc2)c1CN1CCOCC1	NFkB transloc pot 113
COC(=O)c1ccccc1NC(=O)C/C(C)=N/NC(=O)CC#N	INS promoter inh 71 (no result: IL1B cytotox, IL1B NFkB inh, NFkB transloc pot)
O=C(O)c1cccnc1Nc1cccc(C(F)(F)F)c1	none (no result: IL1B cytotox, IL1B NFkB inh, NFkB transloc pot)
Cc1cc(NS(=O)(=O)c2ccc(NC(=O)c3ccco3)cc2)no1	none (no result: INS promoter inh)
CCCCn1ccnc1C(=O)c1cc(S(=O)(=O)N2CCOCC2)ccc1C	IL1B NFkB inh 55
COc1ccc(Cl)cc1NC(=S)Nc1cccnc1	none (no result: IL1B cytotox, IL1B NFkB inh, NFkB transloc pot)
Cc1ccccc1Oc1nc2c(C)cccn2c(=O)c1/C=C(\C#N)C(=O)Nc1c(C)n(C)n(-c2ccccc2)c1=O	none (no result: IL1B cytotox, IL1B NFkB inh, NFkB transloc pot)
C=CCNc1nc(N)c(C(=O)Nc2cc(C)on2)s1	IL1B cytotox 77
O=C(CSc1nnnn1-c1ccc(Cl)cc1)N1CCc2ccccc2C1	none
CCCCCCCCC(=O)NC(NC(=S)N1CCOCC1)C(Cl)(Cl)Cl (stereo not given)	NFkB transloc pot 41
O=c1[nH]c(N2CCCCC2)nc2c1CCCC2	none
Cc1ccn2c(C(=O)c3ccc(Cl)cc3)cnc2c1	none (no result: IL1B cytotox, IL1B NFkB inh, NFkB transloc pot)
Cc1ccc(C2CC2C(=O)NNC(=S)Nc2cccc(Cl)c2)cc1 (stereo not given)	IL1B cytotox 71
O=C(O)C1C(C(=O)Nc2ccc(Cl)cc2)C2C=CC1C21CC1 (stereo not given)	IL1B cytotox 76
Cn1nccc1CNC(=O)c1c(Cl)cnn1C	INS promoter inh 73 (no result: IL1B cytotox, IL1B NFkB inh, NFkB transloc pot)
O=C(CNC(=O)c1ccccc1F)NCCOc1ccccc1Cl	none (no result: IL1B cytotox, IL1B NFkB inh, NFkB transloc pot)
CCCCc1c(C)nc2ccccc2c1SCCC(=O)O	none (no result: IL1B cytotox, IL1B NFkB inh, NFkB transloc pot)
CCOc1ccccc1C1C(C#N)=C(N)Oc2cc(C)n(C)c(=O)c21 (stereo not given)	none
O=c1[nH]c2ccc(Cl)cc2c(O)c1Cc1ccccc1	INS promoter inh 73 (no result: IL1B cytotox, IL1B NFkB inh, NFkB transloc pot)
CCOc1cccc(C2C(C#N)=C(N)Oc3cc(C)oc(=O)c32)c1OCC (stereo not given)	INS promoter inh 82
COc1ccc(Nc2cc(C)nc(N3CCOCC3)n2)cc1	NFkB transloc pot 106
CC(C)(C)NC(=O)C(c1cccs1)N(CC1CCCO1)C(=O)Cn1nnc(-c2cccs2)n1 (stereo not given)	NFkB transloc pot 48
Cn1ncc(Cl)c1C(=O)NCc1cc(C(C)(C)C)n[nH]1	none (no result: IL1B cytotox, IL1B NFkB inh, NFkB transloc pot)
Cc1ccc(-n2cnnn2)c(S(=O)(=O)N2CCOCC2)c1	IL1B NFkB inh 35
NC(=O)c1cccnc1Nc1cccc(F)c1	INS promoter inh 87 (no result: IL1B cytotox, IL1B NFkB inh, NFkB transloc pot)
C=CCSC(=C(C#N)C#N)c1cc2c([nH]1)CCCC2	none
CCN(CC)C(=O)C(=O)c1cccn1-c1ccccc1C#N	INS promoter inh 100
Cc1cc(NS(=O)(=O)c2ccc(NC(=O)c3oc4ccccc4c3C)cc2)no1	INS promoter inh 79
CCc1cccc(C)c1NC(=S)NCc1ccc2[nH]c(C)cc2c1	INS promoter inh 71 (no result: IL1B cytotox, IL1B NFkB inh, NFkB transloc pot)
c1ccc(Cn2nnc3c(N4CCCC4)ncnc32)cc1	none
COc1ccc(CCN2C(=O)CS/C2=N\NC(=O)c2ccc(C(C)(C)C)cc2)cc1OC	none (no result: IL1B cytotox, IL1B NFkB inh, NFkB transloc pot)
Clc1ccc(-c2nnc(SCc3ccon3)o2)c(Cl)c1	IL1B cytotox 70
COC(=O)c1cc(NCc2ccc3c(c2)OCO3)ccc1N1CCOCC1	none (no result: INS promoter inh)
